Source: PubChem BioAssay AID1159580 (chemical genetic matrix, 2015)
“And” between values parts separate entries of the source, which are not always exact repeats. Equal values may be shown once. Screen size: about 5,500 compounds; about 2,000 (36%) were called active. Another 18% or so got no clear call; they are omitted. Cut-off read from the data, not from the text of the source: active = normalized growth mostly below about 0.91 (no sharp cut-off); inconclusive = no clear call, values can overlap the other calls; inactive = mostly above about 0.92. The list shows a part of the results.

Assay: chemical genetic growth profiling, strain panel (AID 1159580);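 note: tested at 20 µM; growth read once vehicle control cultures reached saturation at 30 °C; 1 = growth at the plate median or of vehicle wells; lower values mean less growth of the strain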
Settings: S. cerevisiae deletion strains, growth OD

Measured: normalized growth

O=C1C=CC2=C3c4cc(O)c(O)cc4CC3(O)COC2=C1O (centres undefined)
inactive: locus YAL021C, strain ccr4, stronger effect = lower value 0.933 | locus YAL026C, strain drs2, stronger effect = lower value 0.945 | locus YAL030W, strain snc1, stronger effect = lower value 1.02 | locus YBL061C, strain skt5, stronger effect = lower value 0.993 | locus YBR009C, strain hhf1, stronger effect = lower value 0.999 | locus YBR021W, strain FUR4, stronger effect = lower value 1.04 | locus YBR023C, strain chs3, stronger effect = lower value 0.949 | locus YBR171W, strain sec66, stronger effect = lower value 1.06 | locus YBR229C, strain ROT2, stronger effect = lower value 0.996 | locus YBR231C, strain swc5, stronger effect = lower value 0.929 | locus YBR279W, strain paf1, stronger effect = lower value 0.964 | locus YCL011C, strain gbp2, stronger effect = lower value 1.02 | locus YCL016C, strain dcc1, stronger effect = lower value 1.01 | locus YCL029C, strain bik1, stronger effect = lower value 1.04 | locus YCL061C, strain MRC1, stronger effect = lower value 1.01 | locus YCL069W, strain vba3, stronger effect = lower value 1.03 | locus YCR088W, strain abp1, stronger effect = lower value 1.05 | locus YDL005C, strain med2, stronger effect = lower value 1.06 | locus YDL035C, strain GPR1, stronger effect = lower value 0.904 | locus YDL040C, strain nat1, stronger effect = lower value 1.04 | locus YDL074C, strain BRE1, stronger effect = lower value 0.898 | locus YDL101C, strain DUN1, stronger effect = lower value 0.946 | locus YDL134C, strain PPH21, stronger effect = lower value 0.942 | locus YDL185W, strain tfp1, stronger effect = lower value 0.997 | locus YDL192W, strain arf1, stronger effect = lower value 0.998 | locus YDR001C, strain nth1, stronger effect = lower value 1.04 | locus YDR101C, strain arx1, stronger effect = lower value 1.06 | locus YDR137W, strain rgp1, stronger effect = lower value 0.972 | locus YDR159W, strain sac3, stronger effect = lower value 1.13 | locus YDR195W, strain ref2 1.11 | locus YDR297W, strain sur2, stronger effect = lower value 1.01 | locus YDR318W, strain mcm21, stronger effect = lower value 1.01 | locus YDR334W, strain swr1, stronger effect = lower value 0.992 | locus YDR335W, strain msn5, stronger effect = lower value 1.01 | locus YDR388W, stronger effect = lower value 1.03 | locus YDR392W, strain spt3, stronger effect = lower value 1.03 | locus YDR502C, strain sam2, stronger effect = lower value 1.01 | locus YEL003W, strain gim4, stronger effect = lower value 1.01 | locus YEL037C, strain rad23, stronger effect = lower value 1.01 | locus YEL061C, strain CIN8 (second series), stronger effect = lower value 1.04 | locus YEL061C, strain CIN8, stronger effect = lower value 0.964 | locus YER015W, strain faa2, stronger effect = lower value 0.99 | locus YER016W, strain bim1, stronger effect = lower value 1.04 | locus YER110C, stronger effect = lower value 1.05 | locus YER111C, strain swi4, stronger effect = lower value 1.01 | locus YER155C, strain BEM2 (second series), stronger effect = lower value 1.03 | locus YER155C, strain BEM2, stronger effect = lower value 1.05 | locus YER167W, strain BCK2, stronger effect = lower value 1.06 | locus YFR010W, strain ubp6, stronger effect = lower value 0.985 | locus YGL078C, strain dbp3, stronger effect = lower value 1.02 | locus YGL086W, strain mad1, stronger effect = lower value 1.02 | locus YGL167C, strain pmr1, stronger effect = lower value 1.03 | locus YGL173C, strain kem1, stronger effect = lower value 0.947 | locus YGL227W, strain vid30, stronger effect = lower value 1.06 | locus YGL240W, strain doc1, stronger effect = lower value 1.11 | locus YGL248W, strain PDE1, stronger effect = lower value 0.934 | locus YGL253W, strain hxk2, stronger effect = lower value 0.959 | locus YGR078C, strain PAC10, stronger effect = lower value 0.957 | locus YGR135W, strain pre9, stronger effect = lower value 0.985 | locus YGR252W, strain gcn5, stronger effect = lower value 0.966 | locus YHR013C, strain ard1, stronger effect = lower value 0.901 | locus YHR030C, strain SLT2, stronger effect = lower value 0.999 and 0.987 | locus YHR079C, strain IRE1 (second series), stronger effect = lower value 1.03 | locus YHR079C, strain IRE1, stronger effect = lower value 1.01 | locus YHR094C, strain hxt1, stronger effect = lower value 1.05 | locus YHR129C, strain ARP1, stronger effect = lower value 0.967 | locus YHR142W, strain chs7, stronger effect = lower value 0.943 | locus YHR200W, strain rpn10, stronger effect = lower value 1.03 | locus YIL066C, strain RNR3, stronger effect = lower value 0.881 | locus YIL073C, strain SPO22, stronger effect = lower value 0.812 | locus YIL125W, strain kgd1, stronger effect = lower value 1.01 | locus YIR030C, strain dcg1, stronger effect = lower value 1.03 | locus YJL092W, strain hpr5, stronger effect = lower value 1.04 | locus YJL095W, strain BCK1 (second series), stronger effect = lower value 1.01 | locus YJL095W, strain BCK1, stronger effect = lower value 0.926 and 1.02 | locus YJL115W, strain asf1, stronger effect = lower value 1.05 | locus YJL129C, strain trk1, stronger effect = lower value 1.09 | locus YJL134W, strain LCB3, stronger effect = lower value 0.999 | locus YJL154C, strain vps35, stronger effect = lower value 1.03 | locus YJL164C, strain tpk1, stronger effect = lower value 0.968 | locus YJL166W, strain qcr8, stronger effect = lower value 0.995 | locus YJL168C, strain set2, stronger effect = lower value 1.01 | locus YJL187C, strain SWE1, stronger effect = lower value 0.986
active: locus YAL013W, strain DEP1, stronger effect = lower value 0.873 | locus YDR069C, strain doa4, stronger effect = lower value 0.896 | locus YDR162C, strain NBP2, stronger effect = lower value 0.789 | locus YGR229C, strain SMI1, stronger effect = lower value 0.557 | locus YHR027C, strain rpn1, stronger effect = lower value 0.908 | locus YJL187C, strain SWE1 (second series), stronger effect = lower value 0.826
